# Source: PubChem BioAssay (Tox21)
# Records with an inconclusive call do not appear. A call without a number means that no potency is given here. Values without a mark were called inactive. The source made the active and inactive calls. Unless noted, calls come from the whole dose curve.
# How the values were obtained:
# [1] = biological target: Peroxisome proliferator-activated receptor delta (Homo sapiens) (UniProt Q03181); test: qHTS assay to identify small molecule agonists of the peroxisome proliferator-activated receptor delta (PPARd) signaling pathway (AID 743212)
# Chain of Peroxisome proliferator-activated receptor delta (Homo sapiens) (Q03181 whole entry, looked up): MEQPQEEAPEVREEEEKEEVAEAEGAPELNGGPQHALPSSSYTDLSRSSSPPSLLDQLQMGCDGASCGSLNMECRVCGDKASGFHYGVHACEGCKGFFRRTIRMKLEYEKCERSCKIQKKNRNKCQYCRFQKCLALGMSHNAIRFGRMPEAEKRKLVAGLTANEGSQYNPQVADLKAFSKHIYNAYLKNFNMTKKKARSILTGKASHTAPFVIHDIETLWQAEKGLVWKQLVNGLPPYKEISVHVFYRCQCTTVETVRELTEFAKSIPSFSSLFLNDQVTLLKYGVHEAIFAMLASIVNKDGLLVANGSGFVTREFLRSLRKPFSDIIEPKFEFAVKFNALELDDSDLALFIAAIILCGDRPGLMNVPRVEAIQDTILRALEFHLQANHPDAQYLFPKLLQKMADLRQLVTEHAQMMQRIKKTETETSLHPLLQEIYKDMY
# Procedure, shortened: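 Quantitative high-throughput agonist screen in a HEK293H beta-lactamase reporter line under UAS control. Compounds in DMSO, at 37 C. Fluorescence read after 2 h with FRET substrate at room temperature.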
# [2] = qHTS assay to identify small molecule antagonists of the peroxisome proliferator-activated receptor delta (PPARd) signaling pathway - cell viability counter screen (AID 743213; active = well fitted curve in the direction sought with a large enough effect in the repeat runs; an effect the other way counts as inactive or inconclusive; note: nearly all actives have a fitted effect of over 50% in size)
# Procedure, shortened: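 CellTiter-Glo was added to PPARd-bla HEK293H wells following 17 h compound treatment in the presence of 300 nM L165041. Luminescence was recorded after 30 min at room temperature.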
# [3] = biological target: Peroxisome proliferator-activated receptor delta (Homo sapiens) (UniProt Q03181); test: qHTS assay to identify small molecule antagonists of the peroxisome proliferator-activated receptor delta (PPARd) signaling pathway (AID 743215; active = well fitted inhibition curve with a large enough effect in the signal ratio in the repeat runs, not every such curve was filed as active; the % refers to the signal ratio;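 note: cells stimulated with agonist L165041 at 300 nM final during compound exposure; series mostly up to about 62 µM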)
# Procedure, shortened: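 With L165041 present at 300 nM final, compounds were incubated 17 h at 37 C on PPARd UAS-bla HEK293H cells. A FRET-based beta-lactamase substrate was then applied for 2 h at room temperature and fluorescence intensity recorded.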
# [4] = biological target: Bile acid receptor (Homo sapiens) (UniProt Q96RI1); test: qHTS assay to identify small molecule antagonists of the farnesoid-X-receptor (FXR) signaling pathway (AID 743217; active = well fitted inhibition curve with a large enough effect in the signal ratio in the repeat runs, not every such curve was filed as active; the % refers to the signal ratio)
# Chain of Bile acid receptor (Homo sapiens) (Q96RI1 whole entry, looked up): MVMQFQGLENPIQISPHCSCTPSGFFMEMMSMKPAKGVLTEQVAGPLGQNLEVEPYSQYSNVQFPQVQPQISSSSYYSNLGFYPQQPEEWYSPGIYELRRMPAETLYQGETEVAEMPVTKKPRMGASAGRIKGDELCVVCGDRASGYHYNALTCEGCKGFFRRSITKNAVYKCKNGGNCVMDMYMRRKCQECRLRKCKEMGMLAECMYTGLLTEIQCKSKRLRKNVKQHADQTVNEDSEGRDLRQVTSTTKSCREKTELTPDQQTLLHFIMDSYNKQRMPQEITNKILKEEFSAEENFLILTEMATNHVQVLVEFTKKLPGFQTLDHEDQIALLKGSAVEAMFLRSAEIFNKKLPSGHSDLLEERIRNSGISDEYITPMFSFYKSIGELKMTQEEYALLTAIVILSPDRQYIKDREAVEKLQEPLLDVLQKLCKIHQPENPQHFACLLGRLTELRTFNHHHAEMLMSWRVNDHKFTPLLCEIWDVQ
# Procedure, shortened: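 In this cell-based antagonist screen, inhibition of CDCA-driven (50 uM final) UAS-beta-lactamase expression in HEK 293T cells was measured by FRET fluorescence following 16 h compound exposure at 37 °C.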
# [5] = qHTS assay to identify small molecule agonists of the farnesoid-X-receptor (FXR) signaling pathway - cell viability counter screen (AID 743218; active = well fitted curve in the direction sought with a large enough effect in the repeat runs; an effect the other way counts as inactive or inconclusive; note: nearly all actives have a fitted effect of over 45% in size)
# Procedure, shortened: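 After 16 h at 37 C with test compounds, FXR-bla HEK 293T cells were given LiveBLAzer B/G substrate for 2 h at RT and then CellTiter-Glo; luminescence was taken after 30 min.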
# [6] = biological target: Bile acid receptor (Homo sapiens) (UniProt Q96RI1); test: qHTS assay to identify small molecule agonists of the farnesoid-X-receptor (FXR) signaling pathway (AID 743220; active = well fitted activation curve with a large enough effect in the signal ratio in the repeat runs, not every such curve was filed as active; the % refers to the signal ratio)
# Procedure, shortened: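 Beta-lactamase reporter under UAS control in GeneBLAzer FXR HEK 293T cells (5000/well) measured with LiveBLAzer FRET substrate after 2 h at room temperature. Compound exposure lasted 16 h at 37C.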
# [7] = qHTS assay to identify small molecule antagonists of the farnesoid-X-receptor (FXR) signaling pathway - cell viability counter screen (AID 743221; active = well fitted cell-killing curve with a large enough effect in the repeat runs, not every such curve was filed as active; note: nearly all actives have a fitted effect of over 50% in size)
# Procedure, shortened: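 After a 5 h settling period, FXR-bla HEK 293T cells receive compound and chenodeoxycholic acid (50 uM final) and incubate 16 h at 37 C; CellTiter-Glo luminescence, read after 30 min at room temperature, reports cell viability.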
# [8] = biological target: Vitamin D3 receptor (Homo sapiens) (UniProt P11473); test: qHTS assay to identify small molecule agonists of the vitamin D receptor (VDR) signaling pathway (AID 743222)
# Chain of Vitamin D3 receptor (Homo sapiens) (P11473 whole entry, looked up): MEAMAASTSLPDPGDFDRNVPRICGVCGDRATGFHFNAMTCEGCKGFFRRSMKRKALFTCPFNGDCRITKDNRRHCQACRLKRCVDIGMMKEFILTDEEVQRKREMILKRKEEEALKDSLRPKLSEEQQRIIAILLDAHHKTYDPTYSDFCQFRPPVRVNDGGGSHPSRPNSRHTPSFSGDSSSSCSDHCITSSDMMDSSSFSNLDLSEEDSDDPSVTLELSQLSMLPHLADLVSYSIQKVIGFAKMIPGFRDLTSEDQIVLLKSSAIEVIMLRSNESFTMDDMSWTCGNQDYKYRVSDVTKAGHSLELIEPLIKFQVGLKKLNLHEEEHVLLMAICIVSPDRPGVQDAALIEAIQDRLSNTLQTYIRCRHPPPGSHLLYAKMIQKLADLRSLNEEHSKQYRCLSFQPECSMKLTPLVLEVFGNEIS
# Procedure, shortened: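 VDR-bla cells were seeded, left 4 h, treated with compounds in DMSO for 16 h, incubated 2 h at RT with B/G FRET substrate, and read for fluorescence.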
# [9] = biological target: Vitamin D3 receptor (Homo sapiens) (UniProt P11473); test: qHTS assay to identify small molecule antagonists of the vitamin D receptor (VDR) signaling pathway (AID 743223; active = well fitted inhibition curve with a large enough effect in the signal ratio in the repeat runs, not every such curve was filed as active; the % refers to the signal ratio)
# Procedure, shortened: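 Reporter line VDR-bla; stimulus 1alpha,25-(OH)2 vitamin D3, 3 nM final; compound co-addition, 16 h 37C/5% CO2; LiveBLAzer B/G substrate 2 h RT; fluorescence intensity.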
# [10] = qHTS assay to identify small molecule agonists of the vitamin D receptor (VDR) signaling pathway - cell viability counter screen (AID 743224; active = well fitted curve in the direction sought with a large enough effect in the repeat runs; an effect the other way counts as inactive or inconclusive; note: series mostly up to about 63 µM; nearly all actives have a fitted effect of over 50% in size)
# Procedure, shortened: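 Here cell health was gauged by luminescent ATP detection (CellTiter-Glo, 30 min RT) in VDR-bla cells that had been incubated with test compounds for 16 h at 37C and 5% CO2.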
# [11] = qHTS assay to identify small molecule antagonists of the vitamin D receptor (VDR) signaling pathway - cell viability counter screen (AID 743225; active = well fitted curve in the direction sought with a large enough effect in the repeat runs; an effect the other way counts as inactive or inconclusive; note: nearly all actives have a fitted effect of over 50% in size)
# Procedure, shortened: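 Parallel cytotoxicity test: VDR-UAS-bla HEK 293T, 3 nM (final) 1-alpha,25-dihydroxyvitamin D3 with test compound, 16 h, 37C. Endpoint is CellTiter-Glo luminescence in the same wells.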
# [12] = qHTS assay to identify small molecule agonists of the NFkB signaling pathway - cell viability counter screen (AID 1159515); note: series mostly up to about 61 µM; nearly all actives have a fitted effect of over 55% in size
# Procedure, shortened: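 5 hr compound treatment of NFkB-bla ME-180 cells (2,000/well, seeded overnight beforehand), followed by reporter substrate for 1.5 hr. CellTiter-Glo added afterward; luminescence after 30 min RT.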
# [13] = qHTS assay to identify small molecule agonists of the endoplasmic reticulum stress response signaling pathway (AID 1159516; active = well fitted activation curve with a large enough effect in the signal ratio in the repeat runs, not every such curve was filed as active; the % refers to the signal ratio)
# Procedure, shortened: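 Reporter HeLa cells (ESRE-beta-lactamase) underwent 5 hr compound incubation at 37 C and 5% CO2 in quantitative HTS format. Detection followed 2 hr of FRET substrate loading at room temperature.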
# [14] = qHTS assay to identify small molecule agonists of the endoplasmic reticulum stress response signaling pathway - cell viability counter screen (AID 1159517)
# Procedure, shortened: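 Counter-screen wells were identical to the reporter wells. Cells were plated at 1,500 per well and dosed for 5 hr, then read for luminescence 30 min after CellTiter-Glo addition.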
# [15] = qHTS assay to identify small molecule antagonists of the retinoid-related orphan receptor gamma (ROR-gamma) signaling pathway - cell viability counter screen (AID 1159520; active = well fitted curve in the direction sought with a large enough effect in the repeat runs; an effect the other way counts as inactive or inconclusive; note: nearly all actives have a fitted effect of over 50% in size)
# Procedure, shortened: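 Tet-on ROR gamma CHO cells were given compounds for 2 hr, then doxycycline hyclate at 1 uM final, and incubated 16 hr at 37 C. Viability was measured as ATP content by CellTiter-Glo luminescence.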
# [16] = biological target: Nuclear receptor ROR-gamma (Homo sapiens) (UniProt P51449); test: qHTS assay to identify small molecule antagonists of the retinoid-related orphan receptor gamma (ROR-gamma) signaling pathway (AID 1159521; active = well fitted curve in the direction sought with a large enough effect in the repeat runs; an effect the other way counts as inactive or inconclusive; note: nearly all actives have a fitted effect of over 50% in size; note: potency is the fitted concentration of half-maximal effect)
# Procedure, shortened: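 Decreased RORE-driven luciferase luminescence indicates antagonism. Tet-on RORγ CHO cells received compound, then 1 uM final doxycycline 2 h later; signal read after 16 h incubation.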
# [17] = qHTS assay to identify small molecule agonists of the AP-1 signaling pathway - cell viability counter screen (AID 1159525); note: nearly all actives have a fitted effect of over 55% in size
# Procedure, shortened: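 AP-1-bla ME-180 cells in Opti-MEM with 0.5% dialyzed FBS, compound exposure 5 h at 37 C in 15-point titration. Viability read in the same wells as ATP content by CellTiter-Glo luminescence, normalised to tetra-n-octylammonium bromide and DMSO controls.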
# [18] = qHTS assay to identify small molecule agonists of the AP-1 signaling pathway (AID 1159526)
# [19] = biological target: Retinoic acid receptor RXR-alpha (Homo sapiens) (UniProt P19793); test: qHTS assay to identify small molecule agonists of the RXR signaling pathway (AID 1159527); note: nearly all actives have a fitted effect of over 35% in size
# Chain of Retinoic acid receptor RXR-alpha (Homo sapiens) (P19793 whole entry, looked up): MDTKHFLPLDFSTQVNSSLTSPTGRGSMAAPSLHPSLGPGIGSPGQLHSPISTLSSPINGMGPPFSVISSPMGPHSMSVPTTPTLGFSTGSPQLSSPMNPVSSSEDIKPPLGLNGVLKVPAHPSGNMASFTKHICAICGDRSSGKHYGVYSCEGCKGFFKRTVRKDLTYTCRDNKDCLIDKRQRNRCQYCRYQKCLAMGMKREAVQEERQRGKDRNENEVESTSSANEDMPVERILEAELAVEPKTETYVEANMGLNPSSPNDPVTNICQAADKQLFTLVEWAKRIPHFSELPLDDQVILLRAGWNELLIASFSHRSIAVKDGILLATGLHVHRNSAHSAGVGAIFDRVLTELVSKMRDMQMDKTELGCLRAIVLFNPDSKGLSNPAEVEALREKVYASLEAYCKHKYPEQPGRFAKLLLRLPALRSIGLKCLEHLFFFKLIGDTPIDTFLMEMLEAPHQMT
# Procedure, shortened: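 16 hr incubation of compound-treated RXR-alpha-UAS-bla HEK 293T cells (2% charcoal-stripped FBS, 37 C) preceded a 2 hr room-temperature LiveBLAzer FRET substrate step and blue/green fluorescence measurement.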
# [20] = qHTS assay to identify small molecule agonists of the RXR signaling pathway - cell viability counter screen (AID 1159529; active = well fitted curve in the direction sought with a large enough effect in the repeat runs; an effect the other way counts as inactive or inconclusive)
# Procedure, shortened: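 In this parallel viability measure, GeneBLAzer RXR-alpha HEK 293T cells (2% charcoal-stripped FBS) were given a 5 hr preincubation, treated with compounds 16 hr at 37 C, and read by CellTiter-Glo luminescence.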
Compound,outcome [1],outcome [2],outcome [3],outcome [4],outcome [5],outcome [6],outcome [7],outcome [8],outcome [9],outcome [10],outcome [11],outcome [12],outcome [13],outcome [14],outcome [15],Potency [16],outcome [17],outcome [18],Potency [19],Potency [20]
CC(CC=O)CC(C)(C)C (configuration not stated),inactive,inactive,inactive,inactive,inactive,inactive,inactive,inactive,inactive,inactive,inactive,inactive,inactive,inactive,inactive,inactive,inactive,inactive,inactive,inactive
O=C(c1ccccc1O)c1ccccc1O,inactive,inactive,,inactive,inactive,inactive,inactive,inactive,inactive,inactive,inactive,inactive,inactive,inactive,inactive,inactive,inactive,inactive,inactive,inactive
C=CN1CCCCCC1=O,inactive,inactive,inactive,,,,inactive,inactive,,inactive,inactive,inactive,inactive,inactive,inactive,inactive,inactive,inactive,inactive,inactive
CC(C)C(=O)OC(=O)C(C)C,inactive,inactive,inactive,,,,inactive,inactive,,inactive,inactive,inactive,inactive,inactive,inactive,inactive,inactive,inactive,inactive,inactive
Nc1ccn([C@@H]2O[C@H](CO)[C@@H](O)C2O)c(=O)n1 (some centres not stated),inactive,inactive,inactive,inactive,inactive,inactive,inactive,inactive,,inactive,inactive,inactive,inactive,inactive,inactive,7.7 µM (active),inactive,inactive,inactive,inactive
CCOc1c(N2CCOCC2)cnn(C)c1=O,inactive,inactive,inactive,,inactive,,inactive,inactive,inactive,inactive,inactive,inactive,inactive,inactive,inactive,inactive,inactive,inactive,inactive,inactive
CC1=CC(=O)[C@H]2C[C@@H]1C2(C)C,inactive,inactive,inactive,inactive,inactive,inactive,inactive,inactive,inactive,,inactive,inactive,inactive,inactive,inactive,inactive,inactive,inactive,inactive,inactive
C=COC(=O)C(C)(CC)CCC(C)C (configuration not stated),inactive,inactive,inactive,inactive,inactive,inactive,,inactive,,inactive,inactive,inactive,inactive,inactive,inactive,inactive,inactive,inactive,inactive,inactive
CC[C@H]1OC(=O)[C@H](C)[C@@H](O[C@H]2C[C@@](C)(OC)[C@@H](O)[C@H](C)O2)[C@H](C)[C@@H](O[C@@H]2O[C@H](C)C[C@H](N(C)C)[C@H]2O)[C@](C)(OC)C[C@@H](C)C(=O)[C@H](C)[C@@H](O)[C@]1(C)O,inactive,inactive,inactive,,,,inactive,,,inactive,inactive,inactive,inactive,inactive,inactive,inactive,inactive,inactive,inactive,inactive
N[C@H](C(=O)O)[C@@H](O)c1ccc(O)c(O)c1,inactive,inactive,,inactive,inactive,inactive,inactive,inactive,inactive,inactive,inactive,inactive,inactive,inactive,inactive,inactive,inactive,inactive,inactive,inactive
NC(=O)Cc1cccc2ccccc12,inactive,inactive,inactive,inactive,inactive,inactive,inactive,,,inactive,,inactive,inactive,inactive,inactive,inactive,inactive,inactive,inactive,inactive
CC(C)c1ccc2ncccc2c1,inactive,inactive,inactive,inactive,inactive,inactive,inactive,,,,,inactive,inactive,inactive,inactive,inactive,inactive,inactive,inactive,inactive
CCOCC(C)O (configuration not stated),inactive,inactive,,inactive,inactive,inactive,inactive,inactive,,inactive,,inactive,inactive,inactive,inactive,inactive,inactive,inactive,inactive,inactive
CC/C=C\CCOC(C)OCC (configuration not stated),inactive,inactive,inactive,,,,inactive,,inactive,inactive,inactive,inactive,inactive,inactive,inactive,inactive,inactive,inactive,inactive,inactive
[O-][n+]1cccc(CO)c1,inactive,inactive,inactive,,inactive,,inactive,inactive,inactive,,inactive,inactive,inactive,inactive,inactive,inactive,inactive,inactive,inactive,inactive
